PubChem BioAssay (NCATS)
Records with an inconclusive call do not appear. Active and inactive are the calls of the source. Calls come from the whole dose curve; as a rule, active = well fitted curve in the direction sought with a large enough effect; inconclusive = small, poorly fitted or top-dose-only effect, or another doubt; inactive = no such curve, though single readings can be large; an effect the other way counts as inactive or inconclusive.

How the values were obtained:
[1] = biological target: Glutathione peroxidase 1 (Homo sapiens) (UniProt P07203); assay: Primary qHTS Assay for Inhibitors of Recombinant Selenoprotein Glutathione Peroxidase 1 (GPX1) (AID 1845191); note: nearly all actives have a fitted effect of over 65% in size; for activity, negative = inhibition: % is set by controls: 0 for no effect and ±100 for the full control effect
Procedure, shortened: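 Recombinant GPX1 (10 nM final) was preincubated with compound for 30 min at room temperature, then reacted with 1 mM GSH, 0.5 mM CHP, 0.5 mM NADPH and 100 nM glutathione reductase; NADPH fluorescence (340/450 nm) was read at 0 and 15 min.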

[2] = biological target: Phospholipid hydroperoxide glutathione peroxidase GPX4 (Homo sapiens) (UniProt P36969); assay: Primary qHTS Assay for Inhibitors of Recombinant Selenoprotein Glutathione Peroxidase 4 (GPX4) (AID 1845192); note: nearly all actives have a fitted effect of over 65% in size
Procedure, shortened: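 GR-coupled readout: 100 nM GR, 1 mM GSH, 0.5 mM NADPH; NADPH fluorescence (ex 340/em 450 nm) read at t=0 and after 15 min RT. GPX4 200 nM, preincubated 30 min with compound; substrate 0.5 mM CHP.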

[3] = biological target: Luciferin 4-monooxygenase (Photinus pyralis) (UniProt P08659); assay: Primary firefly luciferase (FLuc) qHTS assay for identification of artifact compounds. (AID 1845220); note: nearly all actives have a fitted effect of over 60% in size
Procedure, shortened: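 In this counter-screen for luciferase artifacts, test compounds met substrate (10 uM each luciferin and ATP) before 10 nM enzyme started the reaction. Light output was measured 5 min later.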

[4] = Primary fluorescence-based thiol-reactive (MSTI) qHTS assay for identification of artifact compounds. (AID 1845221); note: nearly all actives have a fitted effect of over 65% in size; note: potency is the fitted concentration of half-maximal effect;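 for activity change, negative = thiol reactive: series mostly up to about 54 µM; thiol-reactive compounds lower the probe fluorescence signal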
Procedure, shortened: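 Reactivity toward the thiol probe MSTI (4 uM) is scored by fluorescence at Ex/Em 525/598 nm after 1 h at room temperature. Acetyl-MSTI and MSTI define the activity scale.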

[5] = system: Nanoluciferase (engineered Oplophorus gracilirostris luciferase); assay: Primary Nanoluciferase (NLuc) qHTS assay for identification of artifact compounds. (AID 1845222);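 note: NLuc secreted into diluted conditioned medium of S16 cells; series mostly up to about 54 µM; 0% = DMSO and -100% = no enzyme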
Procedure, shortened: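 Using secreted nanoluciferase in S16 culture medium (0.22 um filtered, 1:55 dilution), compounds were preincubated 15 min at RT. Signal was generated with Nano-Glo reagent (1:100) over 5 min.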

[6] = Primary redox qHTS assay for identification of artifact compounds. (AID 1845223);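 note: 0% = DMSO and 100% = reference compound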
Procedure, shortened: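 Amplex Red (25 uM) and HRP (250 mU/mL) in HBSS, with compounds for 15 min, then 250 uM DTT for 30 min, room temperature, dark. Fluorescence 525/598 nm read; normalized to DMSO and 10 uM DA3003; Hill fit.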

Glutathione peroxidase 1 (Homo sapiens), sequence (P07203 whole entry, looked up): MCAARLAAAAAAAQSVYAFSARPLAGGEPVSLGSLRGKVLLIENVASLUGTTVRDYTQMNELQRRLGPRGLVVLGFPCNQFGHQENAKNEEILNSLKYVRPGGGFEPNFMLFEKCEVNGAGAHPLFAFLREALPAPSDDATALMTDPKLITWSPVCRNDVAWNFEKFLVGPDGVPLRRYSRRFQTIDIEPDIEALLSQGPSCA
Phospholipid hydroperoxide glutathione peroxidase GPX4 (Homo sapiens), sequence (P36969 whole entry, looked up): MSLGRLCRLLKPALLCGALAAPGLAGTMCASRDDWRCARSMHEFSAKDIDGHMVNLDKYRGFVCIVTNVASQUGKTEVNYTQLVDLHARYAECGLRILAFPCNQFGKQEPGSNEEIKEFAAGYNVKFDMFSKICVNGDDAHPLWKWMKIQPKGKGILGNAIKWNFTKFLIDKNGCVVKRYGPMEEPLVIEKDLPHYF

O=C(O)c1cccc(S(=O)(=O)N2CCc3ccccc3C2)c1
inactive: Potency [1] | Potency [2] | Potency [3] | Potency [4] | Potency [5] | Potency [6]

C=C(C)C1CCC2(C(=O)O[C@@H]3O[C@H](CO[C@@H]4O[C@H](CO)[C@@H](O)[C@H](O)[C@H]4O)[C@@H](O)[C@H](O[C@@H]4O[C@@H](C)[C@H](O)[C@@H](O)[C@H]4O)[C@H]3O)CCC3(C(=O)O)C(CCC4C5(C)CCC(O)C(C)(C)C5CCC43C)C12 (stereo not given in full)
inactive: Potency [1] | Potency [2] | outcome [3] inactive [at 11.6 µM] | activity change, negative = thiol reactive [4] 301% [at 11.5 µM] | activity, negative = inhibition [5] 0% [at 11.6 µM] | redox activity (% of DA3003) [6] 10.3% [at 11.5 µM]

O=C(N/N=C/c1ccc(O)c(O)c1)c1cc2ccccc2cc1O
active: Potency [4] 0.707 µM
inactive: Potency [1] | Potency [2] | Potency [3] | Potency [5] | Potency [6]

N#C[C@@H]1CCCN1C(=O)CNC12CC3CC(CC(O)(C3)C1)C2
inactive: Potency [1] | Potency [2] | Potency [3] | Potency [4] | Potency [5] | Potency [6]

C/C1=C\CC[C@]2(C)O[C@@H]2[C@H](O)[C@H](C(C)C)[C@H](OC(=O)/C=C/c2ccccc2)C1
inactive: Potency [1] | Potency [2] | Potency [3] | Potency [4] | Potency [5] | Potency [6]

C=C1CCC[C@]2(C)CC[C@@H](C(=C)C(=O)O)[C@H](O)[C@@H]12
inactive: Potency [1] | Potency [2] | Potency [3] | Potency [4] | Potency [5] | Potency [6]

CC1=C(CCC(C)CC(=O)O)[C@@]2(C)CCCC(C)(C)C2CC1=O (stereo not given in full)
inactive: Potency [1] | Potency [2] | Potency [3] | Potency [4] | Potency [5] | Potency [6]

CC1(C(=O)O)CCCC2(C)C3=CCC4CC3(CCC12)CC4CO (stereo not given)
inactive: Potency [1] | Potency [2] | Potency [3] | Potency [4] | Potency [5] | Potency [6]

C[C@@]12C[C@]3(O)O[C@H](O1)[C@]1(COC(=O)c4ccccc4)[C@H]3C[C@@]12O[C@@H]1O[C@H](CO)[C@@H](O)[C@H](O)[C@H]1O
inactive: Potency [1] | Potency [2] | Potency [3] | Potency [4] | Potency [5] | Potency [6]

C=C(C(=O)OC)C1C(O)CC2(C)C(O)CCC(=O)C2C1O (stereo not given)
inactive: Potency [1] | Potency [2] | Potency [3] | Potency [4] | Potency [5] | Potency [6]

CCCOc1ccc(-c2nc(OC)c3ccccc3n2)cc1
inactive: Potency [1] | Potency [2] | Potency [3] | Potency [4] | Potency [5] | Potency [6]

C=C1C(=O)O[C@@H]2C[C@H](C)[C@@]3(O)C=C(C(C)=O)[C@]4(CC3C[C@H]12)C(=O)O[C@H]1C[C@@H](C)C(CCC(C)=O)=CC[C@H]14 (stereo not given in full)
inactive: Potency [1] | Potency [2] | Potency [3] | Potency [4] | Potency [5] | Potency [6]

CC1(C)CC[C@]2(C(=O)O)CC[C@]3(C)C(=CCC4[C@@]5(C)CC[C@H](O[C@@H]6O[C@H](C(=O)O)[C@@H](O[C@@H]7OC[C@@H](O)[C@H](O)[C@H]7O)[C@H](O)[C@H]6O)C(C)(C)C5CC[C@]43C)C2C1O (stereo not given in full)
inactive: Potency [1] | Potency [2] | Potency [3] | Potency [4] | Potency [5] | Potency [6]

CN(C)C/C=C/C(=O)Nc1cccc(C(=O)Nc2ccc(Nc3nccc(-c4cccnc4)n3)cc2)c1
inactive: Potency [1] | Potency [2] | Potency [3] | Potency [4] | Potency [5] | Potency [6]

O=C(O[C@H]1[C@@H]2C[C@@H]3OC[C@](O)([C@@H]1Cl)[C@H]2C(O[C@@H]1O[C@H](CO)[C@@H](O)[C@H](O)[C@H]1O)O3)c1ccc(O)c(O)c1 (stereo not given in full)
active: Potency [4] 1.46 µM
inactive: Potency [1] | Potency [2] | Potency [3] | Potency [5] | Potency [6]

C/C(=C\CCC1(C)C2CCC(C2)C1(C)O)C(=O)O (stereo not given)
inactive: Potency [1] | Potency [2] | Potency [3] | Potency [4] | Potency [5] | Potency [6]

N#Cc1ccc2[nH]cc(CCCCN3CCN(c4ccc5oc(C(N)=O)cc5c4)CC3)c2c1
inactive: Potency [1] | Potency [2] | Potency [3] | Potency [4] | Potency [5] | Potency [6]

COc1ccccc1NC(=O)OCC1CCN(C(=O)OC(C)(C)C)CC1
inactive: Potency [1] | Potency [2] | Potency [3] | Potency [4] | Potency [5] | Potency [6]

C[C@@H]1CCC2C(C)(C)[C@H](O)CC[C@]2(C)[C@@]12Cc1c(O)cc3c(c1O2)CN([C@@H](CCC(=O)O)C(=O)O)C3=O (stereo not given in full)
inactive: Potency [1] | Potency [2] | Potency [3] | Potency [4] | Potency [5] | Potency [6]

C/C(=C\CCC(C)CCO)C(=O)O[C@@H]1[C@@H](O)[C@H](OC2OC=C(C(=O)O)C3CCC(C)(O)C23)O[C@H](CO)[C@H]1O (stereo not given in full)
inactive: Potency [1] | Potency [2] | Potency [3] | Potency [5] | Potency [6]
active: Potency [4] 8.22 µM
